In PubChem BioAssay one finds z-score data, which are given here for 9 compounds.

This assay in a line: adipocyte viability effects, profiling panel, cell-based, 3T3-L1 adipocytes, calcein-AM fluorescence, 48 h, basal (AID 1163). Also: test concentration not given here. Particulars: 3T3-L1 adipocytes viability, higher = more signal.
In the case of `CCCC[C@@H](O)C1=C(COC)Cn2c(=O)n(-c3ccccc3)c(=O)n2[C@H]1CO`, the z-score is 0.122. Under `CCN(CC)c1ccc(N2CC=CC34O[C@@H]5C=CCOC(=O)[C@@H]5[C@H]3C(=O)N(CCCO)[C@@H]4C2=O)cc1` (some centres undefined) stands 1.85. Take `COCCOC(=O)N1C(=O)[C@@]2(c3cc(C#CCC(C(=O)OC)C(=O)OC)ccc31)[C@H](c1ccc(OCCO)cc1)N1[C@H](c3ccccc3)[C@H](c3ccccc3)OC(=O)[C@H]1[C@@H]2C(=O)N1CCCCCCC1`: the z-score was 0.586. The result for `CCOC(=O)C1=CC[C@@H](c2ccc(F)cc2)N(S(=O)(=O)c2ccc(C)cc2)[C@H]1c1ccc([N+](=O)[O-])cc1` reads -0.415; that for `COC(=O)c1c(CC[C@@H](CO)NC(=O)N[C@@H](Cc2ccccc2)Cn2cc(-c3cncn3C)nn2)oc(C(C)=O)c1C(=O)OC`, 1.15; that for `O=C(NCCO)C1=C[C@H](Oc2ccccc2I)[C@@H](O)[C@H](NCc2ccc(F)cc2)C1`, 2.37.

Regarding `CCCCN1CC=CC23O[C@@H]4/C=C\CCC(C)OC(=O)C4[C@H]2C(=O)N(C(C)CO)[C@@H]3C1=O` (some centres undefined), the z-score is -0.708.

For `CC(C)C[C@@H]1NC(=O)C([C@@H](C)OCc2ccccc2)NC(=O)[C@@]23C(=O)N[C@@H](Cc4ccccc4)C2[C@H](C)[C@@]2(C)O[C@H]2C3/C=C/CC/C=C/CNC1=O` (some centres undefined), the z-score was 1.58.

Consider `COCCOC(=O)N1C(=O)[C@@]2(c3cc(C#CCCO)ccc31)[C@H](C(=O)N1CCc3cc(OC)c(OC)cc3C1)[C@H]1C(=O)O[C@H](c3ccccc3)[C@H](c3ccccc3)N1[C@@H]2c1ccccc1OCCO`, for which the z-score was 0.514.
